HttQ103 aggreg = reduces HttQ103-GFP aggregates in PC12 cells; hit rate 1.1% among 220,000; AID 1688; PC12 HttQ103-GFP aggregates, Acumen cytometry, 40 h; Potency, µM (doses to about 46.1 µM), for the others: at the highest dose activity change, negative = inhibition, most hits filed as inhibitors; active = well fitted curve in the direction sought with a large enough effect; inconclusive = small, poorly fitted or top-dose-only effect, or another doubt; inactive = no such curve, though single readings can be large; an effect the other way counts as inactive or inconclusive; also: % is scaled to controls: 0 for no effect and ±100 for the full control effect; nearly all actives have a fitted effect of over 60% in size
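Aggregates are detected as GFP objects 1–25 µm with signal 6 STDEV over background in lysates of induced PC12 cells. These carry Huntingtin exon 1 with 103 glutamines fused to GFP under an ecdysone promoter; compounds titrated.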
HPGD inh = inhibitors of human 15-hydroxyprostaglandin dehydrogenase (HPGD); P15428; purified HPGD, NADH fluorescence kinetic, PGE2 substrate; Potency, µM, for the others: at the top dose activity change, negative = inhibition, usual class: inhibitors; hit rate 4.3% among 150,000; also: % is scaled to controls: 0 for no effect and ±100 for the full control effect
Target sequence (P15428 whole entry, looked up): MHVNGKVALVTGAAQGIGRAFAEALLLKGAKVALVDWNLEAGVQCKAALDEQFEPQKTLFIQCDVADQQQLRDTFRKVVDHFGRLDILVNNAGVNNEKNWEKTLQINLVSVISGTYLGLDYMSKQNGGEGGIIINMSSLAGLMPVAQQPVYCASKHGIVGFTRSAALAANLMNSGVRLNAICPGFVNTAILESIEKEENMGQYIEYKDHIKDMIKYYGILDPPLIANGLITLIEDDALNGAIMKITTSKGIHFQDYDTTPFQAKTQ
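NADH formation kinetics: reaction with 30 uM PGE2 and 1 mM NAD+ (final), 20 nM enzyme, Tris-HCl pH 8 with Tween 20, after 15 min compound preincubation at room temperature. Fluorescence change, last versus first of five reads.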
KDM4E inh = JMJD2E (human) inhibition; B2RXH2; JMJD2E catalytic domain, FDH-coupled NADH fluorescence (FDH is formaldehyde dehydrogenase); hit rate 1.6% among 230,000; Potency, µM (series often up to 57.1 µM), for the others: at the highest dose activity change, negative = inhibition, hits mostly inhibitors;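 also: 0% = wells with enzyme and -100% = buffer wells without enzyme; nearly all actives have a fitted effect of over 50% in size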
ALDH1A1 inh = ALDH1A1 (human) enzyme inhibition; P00352; Purified ALDH1A1, NADH fluorescence, propionaldehyde substrate; Potency, µM (highest dose often 75.3 µM), for the others: at the highest dose activity, negative = inhibition, hits mostly inhibitors; hit rate 7.3% among 220,000; AID 1030;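 also: plate controls were no enzyme wells and a reference inhibitor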
Target sequence (P00352 whole entry, looked up): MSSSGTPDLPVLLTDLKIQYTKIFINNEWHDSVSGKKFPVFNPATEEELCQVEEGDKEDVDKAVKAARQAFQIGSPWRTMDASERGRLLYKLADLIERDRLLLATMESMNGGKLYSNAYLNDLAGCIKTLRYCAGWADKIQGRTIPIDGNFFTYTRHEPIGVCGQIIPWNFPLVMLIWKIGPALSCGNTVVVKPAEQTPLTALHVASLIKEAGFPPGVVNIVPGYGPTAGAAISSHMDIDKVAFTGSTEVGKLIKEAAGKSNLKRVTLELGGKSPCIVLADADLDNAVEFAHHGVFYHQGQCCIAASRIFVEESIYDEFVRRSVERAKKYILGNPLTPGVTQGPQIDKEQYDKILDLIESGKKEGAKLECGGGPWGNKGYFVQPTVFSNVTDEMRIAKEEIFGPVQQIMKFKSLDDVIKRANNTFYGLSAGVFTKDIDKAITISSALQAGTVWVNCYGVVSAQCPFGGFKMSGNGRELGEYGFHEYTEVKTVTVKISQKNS
HTT ATP protect = protects HTT-Q103 PC12 cells, measured by ATP; Potency, µM (top dose mostly 56.4 µM), for the others: cytoprotection (ATP increase), hits mostly activators; hit rate 0.14% among 230,000; AID 1471; PC12 HTT-Q103 induced, cytoprotection, ATP luminescence, 40 h; active = well fitted curve in the direction sought with a large enough effect; inconclusive = small, poorly fitted or top-dose-only effect, or another doubt; inactive = no such curve, though single readings can be large; an effect the other way counts as inactive or inconclusive; also: % of control where 0% means no effect; nearly all actives have a fitted effect of over 45% in size
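Quantitative HTS on tebufenozide-induced (100 nM) PC12 cells expressing HTTQ103 exon 1–GFP; compounds tested as a concentration series; survival measured via cellular ATP.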
Lamin A splicing = changes lamin A minigene splicing in HeLa cells; HeLa LMNA splicing GFP/RFP minigene ratio, 48 h; Potency, µM (top dose mostly 46.1 µM), for inactives: at the highest dose ratio change, negative = inhibition, hits mostly inhibitors; hit rate 0.01% among 200,000; AID 1487; active = well fitted inhibition curve with a large enough effect in the signal ratio, with a control signal flat, not every such curve was filed as active; inconclusive = small, poorly fitted or top-dose-only effect, or effect the other way, or a change in a side signal; the % refers to the signal ratio; also: % is scaled to controls: 0 for no effect and ±100 for the full control effect
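S3 HeLa cells stably expressing lamin A-EGFP splicing minigene plus DsRed2, 600 cells/well, 48 h compound exposure at 37C. Laser-scanning cytometry; analysed as GFP (500-530 nm)/RFP (575-640 nm) total intensity ratio; 0.5% DMSO vehicle.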
Starred values were filed as active, the others as inactive; i = inactive; ? = inconclusive; . = not tested or not shown; [ ] = another dose, or the depositor's remark. Only some compounds are listed: those with a hit (about 9.2% of all), similar ones and a draw of the others. Unless noted, calls follow the shape of the dose curve; as a rule, active = well fitted inhibition curve with a large enough effect (not every such curve was filed as active); inconclusive = small, poorly fitted or top-dose-only effect, or another doubt; inactive = no such curve, though single readings can be large or run the other way. Potency is read from the fitted curve at half-maximal effect.

SMILES	HttQ103 aggreg	HPGD inh	KDM4E inh	ALDH1A1 inh	HTT ATP protect	Lamin A splicing
CC(=O)Nc1ccc(S(=O)(=O)NCCNc2ccccc2[N+](=O)[O-])cc1	9.4%	.	-8.2%	4.47µM*	-31.9%	.
COc1ccc2[nH]cc(CCNc3cc(-c4ccoc4)ncn3)c2c1	.	-8.9%	-10.5%	-2.6%	2.6%	?
Cc1cc(C(=O)N/N=C/c2ccc(Cl)c([N+](=O)[O-])c2)c(C)n1-c1ccc(F)cc1	?	-5.5%	22.4µM*	?	-12.7%[10 µM]	8.3%
COc1ccc(NC(=O)N2CC[C@@]3(CCCN(C(=O)c4cccc(F)c4)C3)C2)cc1	.	-9.5%	.	17.8µM*	-5.4%	.
CCOCCCNC(=O)C1CCC(CNS(=O)(=O)c2cccc3nsnc23)CC1 (configuration not stated)	1.3%	25.1µM*	4.3%	2.6%	-11.9%[10 µM]	3.4%
CC(C)OC(=O)C(C)Nc1ccc(F)c(Cl)c1 (configuration not stated)	25.1%[9.22 µM]	.	-4.4%	.	7.6%[10 µM]	.
O=S(=O)(NCCc1csc2nc(-c3ccc(F)cc3)nn12)c1ccc(Br)cc1	.	.	.	.	.	-10.4%[46 µM]
CCC1CCCCN1S(=O)(=O)c1ccc(C(=O)Nc2sc3c(c2C(=O)NC)CCC3)cc1 (configuration not stated)	.	.	.	.	.	3.2%[46 µM]
Cc1cccc(NC(=O)CCC(=O)N/N=C/c2ccncc2)c1	-12.2%	-7.7%	-15.6%	6.9%	4.4%[10 µM]	-9.9%
CCOC(=O)c1sc(-c2ccc(C)cc2)c(C#N)c1C	10.5%	?	?	?	-32.7%[10 µM]	7.5%
CCCCNC(=O)COC(=O)c1cc(Br)ccc1Cl	?	?	-0.6%	6.8%	35.3%[10 µM]	-7.5%
COc1cc(/C=N/Nc2ccc3ccccc3c2)ccc1OC(=O)c1ccco1	?	?	20µM*	?	-8.1%[10 µM]	?
CC1(C)CC(=O)C2=C(C1)N(Cc1ccco1)C(=O)C2(NC(=O)C1CCCCC1)C(F)(F)F (configuration not stated)	5.62µM*	-0.5%	2.9%	-1.6%	-4.1%	13.9%
O=C(CSc1cc([N+](=O)[O-])cc(S(=O)(=O)Cc2ccccc2)c1)NC1CC1	-4.4%	22.4µM*	?	25.1µM*	.	6.6%
CCOc1ccccc1CNS(=O)(=O)c1ccc2[nH]c(=O)sc2c1	12.6µM*	-22.1%	3.4%	?	-9.8%	?
Cc1ccc(-c2nc3ccc([N+](=O)[O-])cc3[nH]2)cc1	10µM*	.	7.7%	?	-13.1%[10 µM]	.
Cc1ccc(CN(Cc2cccnc2)C(=O)CN2C(=O)COc3ccccc32)o1	-7.6%	-8.9%	1.0%	28.2µM*	-16.9%	-3.6%
COC1CC(O[C@H]2/C(C)=C/CC3CC(C[C@]4(CCC(C)C(C5CCCCC5)O4)O3)OC(=O)[C@H]3C=C(C)/C(=N/O)C4OC/C(=C\C=C\[C@@H]2C)[C@@]43O)OC(C)C1O (some centres not stated)	-2.4%	-2.8%	-1.2%	3.9%	-67.1%	?
COC(=O)c1ccc(-c2ccc(/C=N/N3C(=O)C4C5C=CC(CC5)C4C3=O)o2)cc1 (configuration not stated)	.	.	?	i	.	.
CCOc1ccc(-n2c(C)c(C(C)=O)c(C(C)=O)c2C)cc1	-30.4%	-10.0%	1.6%	22.4µM*	29.0%[10 µM]	-11.5%
OCCC1CN(Cc2c(O)ccc3ccccc23)CCN1CCc1ccccc1 (configuration not stated)	-3.9%[9.22 µM]	.	?	11.2µM*	-3.5%[10 µM]	?
C=CCn1cc(/C=N/N2C(=O)C3C4C=CC(C4)C3C2=O)c2ccccc21 (configuration not stated)	17.0%	.	14.7%	25.1µM*	-51.8%	10.7%[46 µM]
Cc1[nH]n(-c2ccccc2)c(=O)c1/C=N/NC(=O)c1cccc([N+](=O)[O-])c1	5.62µM*	-14.7%	4.3%	3.9%	-64.0%[10 µM]	?
COc1ccc(C/C(O)=C(\C#N)c2nc3ccccc3s2)cc1	12.6µM*	-26.5%	-0.3%	-6.3%	6.0%[10 µM]	?
O=C(c1cc(C(F)(F)F)cc(C(F)(F)F)c1)N1CCC2(CC1)CN(c1ccccn1)C2	.	?	.	?	20.6%	.
SMILES	HttQ103 aggreg	HPGD inh	KDM4E inh	ALDH1A1 inh	HTT ATP protect	Lamin A splicing
NCCCCCCNS(=O)(=O)c1cccc2ccccc12	.	-26.2%	?	12.6µM*	11.9%	.
CS(=O)(=O)N1CCC2(CCN(Cc3nccs3)CC2)CC1	.	-5.9%	.	14.3%	8.6%	.
O=C(O)CSc1nnc(-c2ccccc2)o1	7.8%	-2.9%	3.0%	-4.2%	-4.7%[10 µM]	7.5%
O=C(CN1CC(c2ccccc2)CC1=O)N/N=C/c1cc(Br)ccc1O (configuration not stated)	?	?	?	25.1µM*	-7.0%[10 µM]	?
CCCCn1c(SCC2CCCO2)nc2cc(S(N)(=O)=O)ccc21 (configuration not stated)	-1.9%	-1.1%	2.1%	-4.0%	-0.3%	24.6%
CCOC(=O)N1CCC2(CC1)C(C#N)=C(N)Oc1c2c(C)nn1-c1cccc(Cl)c1	?	-11.0%	?	12.6µM*	-12.1%[0.074 µM]	-16.9%
CC(=O)c1cccc(NS(=O)(=O)c2ccc(N/C=C\C(=O)c3ccc(F)cc3)cc2)c1	10µM*	-20.1%	?	-15.0%	-61.5%	2.0%
O=C(CSc1ccc(-c2cccc([N+](=O)[O-])c2)nn1)NC1CCCC1	-21.4%	.	-1.0%	1.4%	-24.9%	13.1%[9.22 µM]
CCOCC(=O)N1CCN(c2ccc([N+](=O)[O-])cc2)CC1	?	.	-4.7%	22.4µM*	18.1%[10 µM]	-10.1%
COc1ccc(S(=O)(=O)NCCc2csc(-c3ccc(F)cc3)n2)cc1F	.	.	.	.	.	-16.6%[46 µM]
C[C@H](NCCc1ccc(O)cc1)[C@@H](O)c1ccc(O)cc1	11.0%	-7.5%	-0.2%[25.5 µM]	-8.5%[20.9 µM]	-32.8%	?
c1ccc(CC2CCN(c3nnnn3-c3ccccc3)CC2)cc1	?	-21.0%	-0.6%	8.91µM*	3.1%[10 µM]	?
N#C/C(=C\c1ccncc1)c1nc2ccccc2o1	-8.7%[9.22 µM]	.	?	.	-36.4%[10 µM]	.
Cc1cc(C(C)(C)C)cc(S(=O)(=O)Nc2ccc(O)c(C(=O)O)c2)c1C	8.8%	?	?	3.98µM*	-3.8%	24.9%
Cn1c(N2CCOCC2)nc2c1c(=O)n(Cc1ccc(Cl)c(Cl)c1)c(=O)n2C	-17.4%	-24.9%	3.7%	-6.5%	-15.0%	?
CC(C)CN1CC[C@@]2(CCCN(C(=O)c3ccco3)C2)C1	.	-4.5%	.	0.447µM*	-30.3%	.
O=C(O)c1cc2c(cc1S(=O)(=O)O)[C@H]1[C@@H](C3[C@H]2[C@@]2(Cl)C(Cl)=C(Cl)C3(Cl)C2(Cl)Cl)[C@]2(Cl)C(Cl)=C(Cl)C1(Cl)C2(Cl)Cl (some centres not stated)	.	?	.	-11.4%[13.5 µM]	.	.
CCOC(=O)c1ccc(NC(=O)C2C3C=CC(C3)C2C(=O)O)cc1 (configuration not stated)	22.9%	-9.0%	0.7%	?	12.9%	12.4%

Screening results: PubChem, National Center for Advancing Translational Sciences (NCATS)
